From ChEMBL document CHEMBL3433997, “St. Jude Leishmania screening dataset” (2016)

Assays:
Type in all cases: functional
[1] = target: Solute carrier family 2, facilitated glucose transporter member 1 (Homo sapiens) (UniProt P11166); experiment: ST_JUDE_LEISH: Cytotoxicity at 2uM final concentration against transgenic Leishmania Mexicana promastigotes LmGLUT1 that are glucose transport deficient and complemented with the human glucose transporter GLUT1. Activity is measured by DNA content using SYBR green in vitro
Solute carrier family 2, facilitated glucose transporter member 1 (Homo sapiens), sequence (P11166 whole entry): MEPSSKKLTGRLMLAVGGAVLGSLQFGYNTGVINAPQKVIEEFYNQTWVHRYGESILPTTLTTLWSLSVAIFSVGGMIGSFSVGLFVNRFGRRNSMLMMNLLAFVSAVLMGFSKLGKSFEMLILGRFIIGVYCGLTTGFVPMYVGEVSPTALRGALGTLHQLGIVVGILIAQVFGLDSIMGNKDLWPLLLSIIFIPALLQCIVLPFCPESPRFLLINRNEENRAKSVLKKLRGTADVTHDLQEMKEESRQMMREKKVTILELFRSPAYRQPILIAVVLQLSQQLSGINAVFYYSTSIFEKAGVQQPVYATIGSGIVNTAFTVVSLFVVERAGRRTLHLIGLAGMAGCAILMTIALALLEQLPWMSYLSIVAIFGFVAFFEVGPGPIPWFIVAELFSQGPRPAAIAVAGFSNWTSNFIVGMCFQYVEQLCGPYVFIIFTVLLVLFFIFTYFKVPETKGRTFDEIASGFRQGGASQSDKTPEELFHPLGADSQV

[2] = target: Hexose transporter 1 (Plasmodium falciparum) (UniProt O97467); experiment: ST_JUDE_LEISH: Cytotoxicity at 2uM final concentration against transgenic Leishmania Mexicana promastigotes LmPfHT that are glucose transport deficient and complemented with the Plasmodium falciparum hexose transporter. Activity is measured by DNA content using SYBR green in vitro
[3] = target: Glucose transporter (Leishmania mexicana) (UniProt O61059); experiment: ST_JUDE_LEISH: Cytotoxicity at 2uM final concentration against transgenic Leishmania Mexicana promastigotes LmGT2 that are glucose transport deficient and complemented with the L. Mexicana glucose transporter 2. Activity is measured by DNA content using SYBR green in vitro

Row | SMILES | inhibition [1] [%] | inhibition [2] [%] | inhibition [3] [%]
1 | C=CCc1cc(OC)ccc1OCCCOc1c(C)nc(N)nc1N | 78.2 | 77.6 | 65.3
2 | CN(C)c1cc(NC(=O)Nc2ccccc2)c2ccccc2n1 | 2.21 | 5.06 | 2.82
3 | COc1cccc([C@@H](CC(=O)Nc2cc(C(F)(F)F)ccc2OC)Nc2ccc(C#N)c3ccccc23)c1 | 7.27 | 5.34 | 4.83
4 | N#Cc1ccc(N2CCN(Cc3cccc(-c4ccc(-c5nc6cc(C(F)(F)F)ccc6[nH]5)cc4)c3)CC2)nc1 | 4.01 | 6.49 | 0.17
5 | CNCCNCc1cccc(-c2ccc(-c3nc4cccc(C)c4[nH]3)cc2)c1 | -1.62 | -3.38 | 0.95
6 | Cc1onc(-c2c(Cl)cccc2Cl)c1C(=O)NC1=NC(C)(C)ON1c1ccccc1 | 5.88 | 5.44 | 4.86
7 | CCn1cc(C=C2Oc3c(ccc(O)c3CN3CCCCC3C)C2=O)c2ccccc21 (stereo not drawn) | 4.31 | 5.13 | 3.81
8 | O=C(NCCCCN1CCC(c2cccc3ccccc23)CC1)c1ccc(NC(=O)c2ccc(Cl)cc2)cc1 | 1.07 | 0.25 | 0.68
9 | N#Cc1ccc(N[C@@H](CC2CCCCC2)C(=O)NCc2cc(F)c(F)cc2F)c2ccccc12 | 13 | 14.1 | 12
10 | O=S(=O)(NCCN1CCCC1)c1cccc(-c2cccc(CNCc3ccsc3)c2)c1 | -0.74 | -0.16 | 1.71
11 | Fc1ccc2c(NN=CC=Cc3ccccc3)ccnc2c1 | 12.7 | 9.84 | 11.3
12 | COc1ccc(C2CCN(CCN3CCC(NC(=O)c4ccc(-c5cccc(C(F)(F)F)c5C(F)(F)F)cc4)CC3)CC2)c(OC)c1 | 0.36 | 1.29 | -0.58
13 | NC1CCN(Cc2cccc(-c3ccc(-c4nc5cc(F)ccc5[nH]4)cc3)c2)C1 (stereo not drawn) | 2.82 | 1.25 | -0.29
14 | COc1ccc2nccc([C@@H](O)CN3CCC(NC(=O)/C(=C/c4ccccc4)c4ccc(-c5ccccc5)cc4)CC3)c2c1 | 1.6 | 0.83 | 0.6
15 | COc1ccc(N2CCN(c3nc(N)c4cc(OC)c(OC)cc4n3)CC2C)cc1 (stereo not drawn) | 0.19 | 1.45 | -0.49
16 | CCOC(=O)c1c(CN(CC)CC)n(-c2ccccc2)c2cc(Br)c(O)cc12 | 2.14 | 3.81 | 1.76
17 | CC(C)CNCc1cccc(-c2ccccc2CNC2CCN(Cc3ccccc3)CC2)c1 | 5.47 | 4.95 | 7.56
18 | CCOc1cccc(C(=O)Nc2nonc2-c2ccc(OC)c(OC)c2)c1 | 10.3 | 9.2 | 7.57

Row | SMILES | inhibition [1] [%] | inhibition [2] [%] | inhibition [3] [%]
19 | O=C(Nc1ccc(Cl)cc1)Nc1nc2cc([N+](=O)[O-])ccc2[nH]1 | 0.18 | 0.01 | 0.02
20 | O=C(/C=C/c1ccc(Cl)c(Cl)c1)NCCCCCCN1CCN(C(=O)Nc2ccc(OC(F)F)cc2)CC1 | 5.36 | 6.98 | 6.38
21 | O=[N+]([O-])c1cccc(NC(=S)N2CCCN(Cc3ccc(Cl)cc3Cl)CC2)c1 | 2.36 | 3.32 | 3.01
22 | Cc1ccccc1C1CCN(C2CCC(NC(=O)/C=C/c3ccc(F)cc3)CC2)CC1 (stereo not drawn) | -1.42 | -0.14 | 0.53
23 | CCCCCc1ccc(N2C(N)=NC(N)=NC2(C)C)cc1 | 3.51 | 2.87 | 4.35
24 | CC(C)N1CCN(c2ccc(OCCCCN3CCN(c4cccc(Cl)c4Cl)CC3)cc2Cl)CC1 | -1.28 | 0.44 | -2.3
25 | Cc1cc2ccc(-c3cccc(CN)c3)cc2nc1N | 0.93 | 1.15 | 0.73
26 | O=C1C2C3SC(c4c3ccc3ccccc43)C2C(=O)N1c1ccccc1 (stereo not drawn) | -0.44 | 0.31 | -1.01
27 | CCCCCCN1CCC(CNCc2cccc([N+](=O)[O-])c2)CC1 | 5.28 | 9.36 | 5.95
28 | c1ccc2nc(NCCCCCCCCNc3ccc4ccccc4n3)ccc2c1 | 5.37 | 3.68 | 4.58
29 | CN(C)CCCn1cncc1-c1ccc2ncnc(Nc3ccc(OCc4ccccc4)cc3)c2c1 | 4.09 | 6.87 | 7.01
30 | CCCCSc1ccc2nc(-c3c[nH]c4ccc(C#N)cc34)cn2c1 | -0.49 | 3.17 | 3.81
31 | CC1Cc2ccccc2N1S(=O)(=O)c1cccc(C(=O)Nc2nc(-c3ccccn3)cs2)c1 (stereo not drawn) | 13.8 | 14.6 | 5.62
32 | CCN(CC)CCN(Cc1ccc(-c2ccc(C(F)(F)F)cc2)cc1)C(=O)Cn1c(CCc2cccc(F)c2F)nc(=O)c2ccccc21 | 1.51 | 0.95 | 1.67
33 | Cc1csc2nc(-c3ccccn3)nc(Nc3ccc4ncsc4c3)c12 | 0.73 | 2.13 | 0.95
34 | CCOC(=O)c1nc(-c2cc(Cl)nc(Cl)c2)[nH]c1NC(=S)NCCCN1CCOCC1 | 2.49 | 1.96 | 0.84
35 | c1ccc(-c2ccc(CNCc3ccc(-c4cccc(-c5nc6ccccc6[nH]5)c4)cc3)s2)nc1 | 1.04 | 2.78 | 0.61
36 | O=C(NCc1ccc(F)cc1)Nc1cccc(-c2ccc(-c3nc4cc(F)ccc4[nH]3)cc2)c1 | 6.43 | 7.78 | 7.37
